From the OligoGym collection

What follows are sequences tested against BOLA1 (assay: pooled miR-30 sensor sort-seq; sequence = guide strand). Details: shRNA.
Further: reference of the scale not given here.

Sequence | sensor-assay potency score (higher = more potent)
TAGGGGGCTCAGTCCCTCGAAA | -1.29
TGCGAAGCTCTAGCACCTCGGG | -1.19
TTGACCTGAAGCAAGTTGCTAT | -0.107
TTGCGAAGCTCTAGCACCTCGG | -0.666
TTCTTGTTCCCACCCAGGCATG | -1.63
TAACATGGAACATCCGGGCTGC | 0.946
TGAGAGTTCTCTCTCCACTGGG | -0.015

What follows are sequences tested against BOP1 in the same assay as above. Details: shRNA.

Sequence | sensor-assay potency score (higher = more potent)
TTCGTCATCATCCTCACTGCTG | 0.313
TTGCTATCGTAGCTCCCACAGA | -1.14
TTGATGGCGTGCACCATGCGAG | -1.27
TCTACATTCACCCTCATCTTGC | -0.893
TAGTCAGGATCGTCCATCTTGT | -0.541
ATCCAGGTCAAACCACACCAGC | -1.99
TTGTACACCATGCCATGGCAGA | -1.35
TTGGGCATCAGCTTCTTGGTGA | 0.503
AGGATCGTCCATCTTGTCCAGG | -2.16
TTGACGGGCACCAGCAAGGGGT | -1.16
TCAAACCACACCAGCTTGCTAT | -1.16
TTCCTGGATGAAGCGTCCGTAG | -1.83

The sequences below were run against BRAP in the same assay as above. Details: shRNA.

Sequence | sensor-assay potency score (higher = more potent)
AAAACTATCCGCATCAGCCTGT | 0.418
TAAATATGAATACTCTAACTGT | -0.208
TGACATACCGTCCACATCCTAT | -1.06
TTTTACTTGCAACCAGTCGATG | -1.46
TAATCGCTACTTTCTCTCCTGG | -0.199
TCTTCTATTGAGTTGAACTGGC | -0.232
TTTAGCTGAGTGCACTTTCTTT | -0.371
TTCTCTATCCGAACTATCTTGT | -0.12
TTAGTAAATATGAATACTCTAA | -0.689
TAGGAGATCATTTAGTTTGTGC | 0.0397
TTTCCTGAACACCACACTCAAA | -1.71
TTTCTTTCCACAGACTGCTTTT | -0.773

These sequences were tested against BRD2 in the same assay as above. Details: shRNA.

Sequence | sensor-assay potency score (higher = more potent)
TGCAGTAACAGCAAGGAGCGGG | -0.301
TACATCAGCAGCAAACTCCTGT | 0.587
TTGGATTATATGCACAACTCGG | -1.15
TTCTCATTCGCTTTCTTGGGGG | -0.27
TTTGGGATTGGACACCTCCGGG | -1.12
TAATTTTGTGATAATCCGGTAG | 0.162
TATAATTTTGTGATAATCCGGT | 0.775
TAGGACAATATCATCAGTGGGC | 0.486
TTGTTTTCAAGTCTCCTCTTAA | -0.54
